Drawing on PubChem BioAssay AID624330 (Southern Research Specialized Biocontainment Screening …, 2012), this text covers inhibition for 32 compounds.

Out of some 340,000 compounds screened, about 2,100 (0.62%) were called active. A selection follows. Potency and affinity values are given separately. Values without a mark were called inactive.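 Rule for the calls: active = first-screen hits whose inhibition reached a set limit at any dose in the follow-up dose series; inconclusive = inhibition above the set first-screen limit but never retested; inactive = the rest.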

Sequence of Rac GTPase-activating protein 1 (Homo sapiens) (Q9H0H5 whole entry, looked up): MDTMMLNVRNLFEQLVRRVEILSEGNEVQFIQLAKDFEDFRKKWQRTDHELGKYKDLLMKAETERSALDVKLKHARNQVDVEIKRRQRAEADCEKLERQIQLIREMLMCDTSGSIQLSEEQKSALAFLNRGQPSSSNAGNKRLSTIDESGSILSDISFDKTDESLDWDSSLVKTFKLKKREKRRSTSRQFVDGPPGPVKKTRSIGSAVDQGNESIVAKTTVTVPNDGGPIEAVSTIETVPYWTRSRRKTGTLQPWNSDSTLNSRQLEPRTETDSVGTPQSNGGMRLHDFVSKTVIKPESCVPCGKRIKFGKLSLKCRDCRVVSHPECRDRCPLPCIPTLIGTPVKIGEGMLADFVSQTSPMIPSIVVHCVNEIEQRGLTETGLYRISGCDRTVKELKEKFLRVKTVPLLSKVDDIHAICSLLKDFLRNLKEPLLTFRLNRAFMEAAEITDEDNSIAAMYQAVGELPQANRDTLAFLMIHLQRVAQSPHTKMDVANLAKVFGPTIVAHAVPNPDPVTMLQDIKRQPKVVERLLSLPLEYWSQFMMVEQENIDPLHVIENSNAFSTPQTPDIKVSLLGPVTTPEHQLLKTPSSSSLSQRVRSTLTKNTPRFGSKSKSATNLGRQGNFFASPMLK

The assay concerns the target Rac GTPase-activating protein 1 (Homo sapiens) (UniProt Q9H0H5). The experiment in a line: MgcRacGAP GTPase-activating activity inhibitors, confirmation, biochemical, ADP Hunter fluorescence, primary and confirmatory (AID 624330).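 Note: fluorescence reports GDP produced by GAP-driven GTP hydrolysis.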 The note with it: MgcRacGAP-stimulated Rac1 GTP hydrolysis, at 30 µM, stronger effect = higher value, GST-tagged Rac1 F28L mutant substrate.
Take `O=C(c1ccccc1)N1CCN(C2CCCCCC2)CC1`: the inhibition is 25.4%.
As for `COc1cccc(C(=O)N2CCN(C3CCC(c4ccccc4)CC3)CC2)c1` (configuration not stated), the figure is 14.9%; as for `O=C(c1ccc(F)cc1)N1CCC(N2CCCCCC2)CC1`, 11%; as for `O=C(c1ccc(F)cc1)N1CCN(C2CCC(c3ccccc3)CC2)CC1` (configuration not stated), 12.1%.
For `CC1CCCC(N2CCN(C(=O)c3ccc(F)cc3)CC2)C1` (configuration not stated) the value was 19.6%.
As for `COc1cc(OC)cc(C(=O)N2CCN(C3CCCCC3)CC2)c1`, the figure is 19.9%; as for `O=C(c1ccc([N+](=O)[O-])cc1)N1CCCC1`, 13.8%; as for `O=C(c1ccccc1)N1CCN(C2CCCCC2)CC1`, 44.8%.
Regarding `COc1ccc(-n2c(SC3CCOC3=O)nc3ccccc3c2=O)cc1OC` (configuration not stated), the inhibition was 7.23%.
As for `FC(F)(F)c1cccc(N2CCN(C3CC4CCC3C4)CC2)c1` (configuration not stated), the figure is -3.5%.
In the case of `CC(C(=O)NCCN1CCOCC1)(c1ccccc1)c1ccccc1`, the inhibition was 9.67%.
For `CCN(Cc1cc(OC)c(OC)c(OC)c1)C(=S)Nc1cccc(SC)c1` the value was 8.44%.
For `COc1ccccc1CNS(=O)(=O)c1cc(C(=O)NCC2CCCO2)c(Cl)cc1Cl` (configuration not stated) the value was 4.61%.
As for `O=C(c1nc[nH]c1C(=O)N1CCN(c2ccccc2)CC1)N1CCN(c2ccccc2)CC1`, the figure is 8.08%; as for `CN(CC(=O)Nc1ccccc1C(F)(F)F)C(=O)COc1cccnc1[N+](=O)[O-]`, 2.02%; as for `C/C(=N\NC(=O)c1ccc(Cl)cc1)c1ccccn1`, -1.19%.
As for `Cc1sc2ncnc(N3CCC(C(=O)Nc4ccc(S(N)(=O)=O)cc4)CC3)c2c1C`, the inhibition is 6.51%.
Turning to `O=C(c1cccc(F)c1)N1CCC(N2CCCCCC2)CC1`, the inhibition was 27%.
For `CC1CCCC(N2CCN(C(=O)c3cccc(F)c3)CC2)C1` (configuration not stated) the value was 13.7%.
For `CC(C)Oc1ccc(CNC(=O)c2cc(S(=O)(=O)N3CCOCC3)cn2C)cc1` the value was 7.69%.
As for `Cc1ccc2c(CC(=O)OCc3csc(C)n3)coc2c1`, the figure is 3%; as for `Cc1ccc2c(CC(=O)O)coc2c1`, -1.54%; as for `COc1ccc(CN2CCN(C(=O)c3cc(-c4cccnc4)nc4ccc(Cl)cc34)CC2)c(OC)c1OC`, 0.91%.
For `CCCn1c(=O)c2c(C(F)(F)F)cc(-c3ccco3)nc2n(CCC)c1=O`, the inhibition was 6.17%.
As for `C/C(CC(=O)Nc1ccc([N+](=O)[O-])cc1)=N\NC(=O)c1ccccc1O`, the figure is 3.2%; as for `C/C(CC(=O)Nc1ccc(N(C)C)cc1)=N\NC(=O)c1cnccn1`, 25.8%.
For the compound `COC(C(=O)N/N=C(\C)CC(=O)Nc1ccc(Cl)cc1C)c1ccccc1` (configuration not stated), the inhibition is 0.47%.
For `C/C(CC(=O)Nc1ccc(N(C)C)cc1)=N\NC(=O)c1ccc(Cl)cc1`, the inhibition is 21.2%.
As for `C/C(CC(=O)Nc1ccc([N+](=O)[O-])cc1)=N\NC(=O)c1ccccc1[N+](=O)[O-]`, the figure is 7.35%.
As for `C/C(CC(=O)Nc1ccc(N(C)C)cc1)=N\NC(=O)c1ccccn1`, the figure is 16.9%; as for `COc1cc(NC(=O)C/C(C)=N/NC(=O)C(OC)c2ccccc2)c(OC)cc1Cl` (configuration not stated), 15.9%; as for `C/C(CC(=O)Nc1ccc(N(C)C)cc1)=N\NC(=O)c1ccc(C(C)(C)C)cc1`, 14.2%.

As usually defined, the inhibition is the drop in the measured response relative to a control, in per cent.
